{"source": "PubChem BioAssay (Tox21)", "note": "Where “and” joins values, the source holds several entries; their conditions need not be identical. Equal values may be shown once. Results filed as inconclusive are left out. Unmarked numbers belong to inactive results. Calls of active or inactive are those of the source. Calls follow the shape of the dose curve; as a rule, active = well fitted cell-killing curve with a large enough effect in the repeat runs; inconclusive = weak or mixed curves, or effect the other way; inactive = no such curve, though single readings can be large or run the other way. % is scaled to controls: 0 for no effect and ±100 for the full control effect; potency is read from the fitted curve at half-maximal effect.", "data": [{"test": "qHTS assay to identify small molecule agonists of the vitamin D receptor (VDR) signaling pathway - cell viability counter screen (AID 743224); also: nearly all actives have a fitted effect of over 50% in size", "details": "VDR-bla HEK293T viability, CellTiter-Glo luminescence, 16 h; series mostly up to 62.6 µM; activity change, negative = cytotoxicity: at the top concentration", "excerpt": "U.S. Tox21 Program National Center for Advancing Translational Sciences [NCATS] NIH Chemical Genomics Center [NCGC] U.S. Environmental Protection Agency [EPA] National Institutes of Environmental Health Sciences [NIEHS] National Toxicology Program [NTP] U.S. Food and Drug Administration [FDA] Tox21 Assay Overview: The vitamin D receptor (VDR), a member of nuclear hormone receptor superfamily, plays a critical role in calcium homeostasis and bone metabolism. It is also involved in cell differentiation and growth, and thrombogenicity. […] The cytotoxicity of the Tox21 compound library against the VDR-bla cell line was tested in parallel by measuring the cell viability using CellTiter-Glo assay (Promega, Madison, WI) in the same wells.\nTox21 Assay Protocol Summary: VDR-bla cells were dispensed at 2,000 cells/6 uL/well into black wall/clear-bottom 1536-well plates using a Multidrop Combi (Thermo Fisher Scientific, Waltham, MA) dispenser. After the assay plates were incubated at a 37C and 5% CO2 for 4 h, 23 nL of compounds dissolved in DMSO, positive controls or DMSO only was transferred to the assay plate by a Pintool station (Kalypsys, San Diego, CA). The plates were incubated at 37C and 5% CO2 for 16 h. After 1 uL of LiveBLAzerTM B/G FRET substrate was added using a Bioraptr Flying Reagent Dispenser (FRD) workstation (Beckman Coulter, Indianapolis, IN, USA), the plates were incubated at room temperature for 2 h, and fluorescence intensity was measured by an Envision plate reader (PerkinElmer, Shelton, CT). For cell viability readout that measures cytotoxicity, 3 ul/well of CellTiter-Glo reagent was added into the assay plates using a FRD. After 30 min incubation at room temperature, the luminescence intensity in the plates was measured using a ViewLux (PerkinElmer) plate reader.", "values": [{"smiles": "[CH3][Hg][Cl]", "Potency": "38.8 µM (active)"}, {"smiles": "C[C@]12Cc3nonc3C[C@@H]1CC[C@@H]1[C@@H]2CC[C@@]2(C)[C@H]1CC[C@]2(C)O", "activity change, negative = cytotoxicity": "-15.4%"}, {"smiles": "CCCCCCCCCCCCBr", "activity change, negative = cytotoxicity": "-18.3%"}, {"smiles": "C[C@@H]1O[C@@H](O[C@@H]2C=C3CC[C@@H]4[C@H](CC[C@]5(C)[C@@H](c6ccc(=O)oc6)CC[C@]45O)[C@@]3(C)CC2)[C@H](O)[C@H](O)[C@H]1O", "Potency": "0.0133 µM (active)"}, {"smiles": "CCCCN(CCCC)C(=S)[S-].CCCCN(CCCC)C(=S)[S-].[Zn+2]", "Potency": "5.49 µM (active)"}, {"smiles": "BrCBr", "activity change, negative = cytotoxicity": "-6.83% [at 81.1 µM]"}, {"smiles": "CCCN(CCC)CCc1c[nH]c2ccccc12", "activity change, negative = cytotoxicity": "-24.3% [at 81.1 µM]"}, {"smiles": "CN(C)C(=S)S", "Potency": "50 µM (active) and 1.09 µM (active) and 9.77 µM (active)"}, {"smiles": "CC(c1ccc(O)cc1)c1ccc(O)cc1", "activity change, negative = cytotoxicity": "-16.1%"}, {"smiles": "CC(C)(C)c1cc([N+](=O)[O-])cc(C(C)(C)C)c1O", "Potency": "12.3 µM (active)"}, {"smiles": "CC(=O)[O-].CC(=O)[O-].[Hg+2]", "Potency": "1.74 µM (active)"}, {"smiles": "O=c1oc2ccccc2c(O)c1Cc1c(O)c2ccccc2oc1=O", "activity change, negative = cytotoxicity": "-14.1%"}, {"smiles": "Cc1ccc(OP(=O)(Oc2ccccc2)Oc2ccccc2)cc1", "activity change, negative = cytotoxicity": "3.03% [at 81.1 µM]"}, {"smiles": "[Hg+2].[I-].[I-]", "Potency": "1.55 µM (active)"}, {"smiles": "c1ccc2cc3c(cc2c1)-c1cccc2cccc-3c12", "activity change, negative = cytotoxicity": "6.16%"}, {"smiles": "CC1CCC(C(C)C)C(OC(=O)c2ccccc2N)C1", "note": "(stereo not given)", "Potency": "34.2 µM (active)"}, {"smiles": "CC(C)CC(C)N", "note": "(stereo not given)", "activity change, negative = cytotoxicity": "14.5%"}, {"smiles": "CCCCCCCCCCCCCCCC[N+](C)(C)C", "Potency": "21.1 µM (active) and 24.5 µM (active)"}, {"smiles": "CCCCCCCCCCCCCC[P+](CCCCCC)(CCCCCC)CCCCCC", "note": "(tested in a mixture with another compound)", "Potency": "3.09 µM (active)"}, {"smiles": "Clc1ccc(COC(Cn2ccnc2)c2ccc(Cl)cc2Cl)cc1", "note": "(stereo not given)", "Potency": "20.4 µM (active) and 13.7 µM (active) and 26.6 µM (active)"}, {"smiles": "CC(=O)O[C@H]1CC[C@@]2(C)C(=CC[C@@H]3[C@@H]2CC[C@]2(C)C(=O)CC[C@@H]32)C1", "activity change, negative = cytotoxicity": "-7.08%"}, {"smiles": "ClCc1ccc(Cl)cc1Cl", "activity change, negative = cytotoxicity": "11.2%"}, {"smiles": "CCCCCCCCCBr", "activity change, negative = cytotoxicity": "8.74% [at 81.1 µM]"}, {"smiles": "CC(C)(O)c1cnn2c(-c3ccc(F)c(-c4c(F)cccc4C#N)c3)cnc2n1", "Potency": "27.5 µM (active)"}, {"smiles": "N#CSCSC#N", "Potency": "15.8 µM (active) and 17.2 µM (active)"}, {"smiles": "CCOC(=O)CC(=O)CCl", "activity change, negative = cytotoxicity": "-1.62%"}, {"smiles": "c1ccc2c(c1)[nH]c1cnccc12", "activity change, negative = cytotoxicity": "1.16%"}, {"smiles": "CCOc1cc(C(C)(C)C)ccc1C1COC(c2c(F)cccc2F)=N1", "note": "(stereo not given)", "Potency": "23.6 µM (active)"}, {"smiles": "Cc1cc(C(F)(C(F)(F)F)C(F)(F)F)ccc1NC(=O)c1cccc(I)c1C(=O)NC(C)(C)CS(C)(=O)=O", "activity change, negative = cytotoxicity": "-1.82%"}, {"smiles": "C[C@H]1CC[C@@H]2[C@@H](C)[C@H]3[C@H](C[C@H]4[C@@H]5CC=C6CC(O[C@@H]7O[C@H](CO)[C@H](O)[C@H](O[C@@H]8O[C@H](CO)[C@@H](O)[C@H](O)[C@H]8O)[C@H]7O[C@H]7O[C@@H](C)[C@H](O)[C@@H](O)[C@H]7O)CC[C@]6(C)[C@H]5CC[C@]34C)N2C1", "note": "(stereo not given in full)", "activity change, negative = cytotoxicity": "-26% [at 81.1 µM]"}, {"smiles": "CC(=O)Nc1ccc2c(c1)Cc1ccccc1-2", "activity change, negative = cytotoxicity": "-1.48% [at 81.1 µM]"}, {"smiles": "CC(C)Oc1cccc(NC(=O)c2ccccc2C(F)(F)F)c1", "activity change, negative = cytotoxicity": "-18.1% [at 81.1 µM]"}, {"smiles": "O=c1ssc(Cl)c1Cl", "Potency": "43.6 µM (active)"}, {"smiles": "O=C(O)C1C2CCC(O2)C1C(=O)O", "note": "(stereo not given)", "Potency": "inactive"}, {"smiles": "COP(=S)(OC)Oc1cc(Cl)c(Br)cc1Cl", "activity change, negative = cytotoxicity": "-15.6%"}, {"smiles": "CN(C)S(=O)(=O)N(SC(F)(Cl)Cl)c1ccccc1", "Potency": "15.5 µM (active)"}, {"smiles": "Clc1ccc(-c2ccc(Cl)c(Cl)c2Cl)c(Cl)c1Cl", "activity change, negative = cytotoxicity": "-22.1%"}, {"smiles": "C[C@H]1O[C@@H](O[C@H]2[C@@H](O)C[C@H](O[C@H]3[C@@H](O)C[C@H](O[C@H]4CC[C@@]5(C)[C@H](CC[C@@H]6[C@@H]5CC[C@]5(C)[C@@H](C7=CC(=O)OC7)CC[C@]65O)C4)O[C@@H]3C)O[C@@H]2C)C[C@H](O)[C@@H]1O", "Potency": "15.6 nM (active) and 106 nM (active)"}, {"smiles": "Nc1ccccc1C(=O)OC/C=C/c1ccccc1", "Potency": "49.1 µM (active)"}, {"smiles": "COc1ccc(OC)c(CC(C)N)c1", "note": "(stereo not given)", "activity change, negative = cytotoxicity": "17.1% [at 81.1 µM]"}]}]}
